# Test results reported in PubChem BioAssay (NCI).
# The panel holds about 79,000 compounds, 15% with a hit somewhere; the sample as a whole holds those more often. A number with no mark means an inactive call. The source made the active and inactive calls. No stated cut-off is given here; in the data, active means growth inhibition above about 70%; inactive means the rest.
# How the values were obtained:
# [1] = NCI Yeast Anticancer Drug Screen. Data for the rad50 strain (AID 155);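 further: 0% = growth of vehicle-only cultures of the same strain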; settings: S. cerevisiae rad50 strain growth inhibition; at 50.0 µM; hits give high values
# How it was run: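 Yeast carrying a defined DNA repair defect were exposed to test compounds, and growth was compared with vehicle-treated controls to give percent inhibition.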
# [2] = NCI Yeast Anticancer Drug Screen. Data for the mec2-1 strain (AID 157); settings: S. cerevisiae mec2-1 strain, at 50.0 µM, hits give high values
# How it was run: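 Strain: mec2-1 (DNA repair/cell cycle alteration). Compound exposure, then growth measured; inhibition expressed relative to vehicle.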
# [3] = NCI Yeast Anticancer Drug Screen. Data for the sgs1 mgt1 strain (AID 161);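 further: 0% = growth of cultures given vehicle only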; settings: S. cerevisiae sgs1 mgt1 strain, at 50.0 µM, hits give high values
# How it was run: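 Mutant yeast exposed to compound; growth scored against vehicle-only wells.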
# [4] = NCI Yeast Anticancer Drug Screen. Data for the cln2 rad14 strain (AID 165);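 further: 0% = growth equal to vehicle treated cultures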; settings: S. cerevisiae cln2 rad14 strain, at 50.0 µM, hits give high values
# How it was run: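 Compounds are applied to the cln2 rad14 yeast strain, and growth is then compared with that of vehicle-treated cultures to give inhibition.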
# [5] = NCI Yeast Anticancer Drug Screen. Data for the bub3 strain (AID 167); settings: S. cerevisiae bub3 mutant strain, at 50.0 µM, hits give high values
# How it was run: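 Compounds were applied to a genetically altered yeast strain carrying a cell-cycle control defect. Growth inhibition was scored against vehicle-treated controls.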
# [6] = NCI Yeast Anticancer Drug Screen. Data for the mlh1 rad18 strain (AID 175); settings: S. cerevisiae mlh1 rad18 strain growth inhibition; at 50.0 µM; hits give high values
# How it was run: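 Read-out is yeast growth inhibition, calculated against vehicle-only controls. The compound was applied to a strain engineered with DNA damage repair alterations.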
SMILES,growth inhibition [1],growth inhibition [2],growth inhibition [3],growth inhibition [4],growth inhibition [5],growth inhibition [6]
NC(=O)c1nnsc1NC=O,15.2%,7.95%,-40.7%,-0.2%,-26.1%,-29.8%
Cc1cccc(CCSCCc2cccc(C)[n+]2[O-])[n+]1[O-],19.8%,-2.45%,-1.1%,17.4%,0.8%,1.8%
C=C(C)c1ccc(C(=C)C)cc1,-45.9%,-40.9%,-38.2%,-3.9%,-23.9%,-40.5%
CCCCCCN(CCCCCC)C(=S)N/N=C(\C)c1ccccn1,85% (active),85.5% (active),83.7% (active),72.3% (active),87.6% (active),82.2% (active)
CC1(C)N=C(N)N=C(N)N1c1ccc(CN)cc1,19.8%,7%,-18.4%,-6.8%,-2.3%,19.3%
Cc1nn(C(=O)Cc2ccccc2)c2c1C(c1ccc(O)cc1O)SC(N)=N2 (stereo unspecified),-38.9%,-23.1%,-35.5%,0.8%,-15.6%,-36.5%
CCOC(=O)c1ccc(N[C@@H]2c3cc4c(cc3C(c3cc(OC)c(O)c(OC)c3)[C@H]3C(=O)OCC32)OCO4)cc1 (stereo partly specified),85.6% (active),91.7% (active),89.2% (active),87.5% (active),88% (active),88.8% (active)
CCOC(=O)c1ccc(N(CC(O)CN)S(=O)(=O)c2ccc(C)cc2)cc1 (stereo unspecified),5.7%,-9.5%,-11.2%,4.15%,3.5%,-1.5%
Cc1ccc(S(=O)(=O)OCC(F)(F)C(F)(F)C(F)(F)CO)cc1,19.1%,3.3%,22.2%,-15.6%,3.85%,-15.5%
CCCC(C)C(=O)O (stereo unspecified),23.1%,-1.95%,4%,23.1%,28.8%,19.9%
CC(=O)[C@H]1CC[C@H]2[C@@H]3CC[C@@H]4CC(=O)CC[C@]4(C)[C@H]3[C@@H]3O[C@@H]3[C@]12C,-13.2%,5.4%,-11.1%,-46%,-1.1%,7.55%
Cc1nn(C)c(NC(=O)c2ccccc2O)c1SC#N,43.3%,-5.35%,16.7%,28.2%,35.2%,10.4%
COC(=O)Cc1ccccn1,0.4%,-18.9%,1.4%,14.5%,-21.5%,22.4%
Clc1ccccc1CSc1cc(SCc2ccccc2Cl)nc(SCc2ccccc2Cl)n1,-8%,-2.75%,-2.25%,23.3%,-7.3%,22%
CS/C(=C\c1ccc2cc(C)ccc2[n+]1C)N1CCOCC1,7.25%,-3.85%,-16%,-2.05%,-45.6%,-56.5%
CC(c1ccccc1)/[N+]([O-])=C/c1ccccc1 (stereo unspecified),-31.7%,-33.4%,-46%,-6.7%,-57.2%,-21.6%
COCCOC(=O)c1ccccc1O,5.45%,13.8%,13.8%,2.95%,-13.2%,-1.25%
CC(=O)c1c(C)cc(C)nc1C,14.8%,-12.2%,17.4%,10%,30.6%,9%
C/C(CC(=O)Nc1ccccn1)=N\c1ccccn1,14.2%,-16.5%,-6.6%,-0.35%,1.95%,9.95%
CC(C)=CC(=O)n1nc2c(c1CC(C)C)C(=O)C(Nc1ccccc1)=CC2=O,35.1%,3.25%,21%,24.8%,1.3%,27.4%
CCOc1cc2ccc3c4cc(OC)c(OC)cc4cnc3c2cc1OCC,-16.9%,-17.4%,-12.7%,-0.4%,-9.4%,-18.9%

SMILES,growth inhibition [1],growth inhibition [2],growth inhibition [3],growth inhibition [4],growth inhibition [5],growth inhibition [6]
C(=N\N1CCN(/N=C/c2ccc3ccccc3n2)CC1)/c1ccc2ccccc2n1,38.1%,13.1%,11.9%,26.5%,1.5%,32.4%
Nc1nc(N)c2nonc2n1,-3.7%,-20.8%,-10.8%,-26.2%,-2.85%,2%
CCOC(=O)CCc1c(C)c2c(O)cc(O)cc2oc1=O,3.25%,-3.5%,-19.5%,8.3%,-42.9%,20.7%
CC[C@H]1OC(=O)[C@H](C)[C@@H](OC2CC(C)(OC)C(O)C(C)O2)[C@H](C)[C@@H](OC2OC(C)CC(N(C)C)C2OC(=O)CCC2CCCC2)[C@](C)(O)C[C@@H](C)C(=O)[C@H](C)[C@@H](O)[C@]1(C)O (stereo partly specified),3.25%,-6.95%,4.05%,0.65%,7.3%,-9.55%
CC(C)OC(=O)NCc1cccs1,-10.1%,-2.6%,6.7%,-92.8%,1.7%,-11.1%
COc1ccc(C(=O)/C=C/c2ccccc2)c(O)c1OC,-7.45%,-1.85%,8.1%,-0.95%,9.95%,-7.1%
CN1CCN(C(=O)/C(=C/c2ccccc2)NC(=O)c2ccccc2)CC1,-6.8%,4%,8.05%,-12.7%,0.1%,8.1%
NCc1ccc(Cl)cc1,8.65%,-2.65%,11.4%,25.8%,-2.2%,14.2%
CC(NC(=O)C(Cc1ccc(OC(=O)c2ccccc2)cc1)NC(=O)OC(C)(C)C)C(=O)NCC(=O)NC(Cc1ccccc1)NC(=O)OCc1ccccc1 (stereo unspecified),-11.7%,-24.6%,-27.7%,7.35%,-25.4%,-8.95%
C=CC1(C(=O)O)CCC(C(C)(C)C)CC1 (stereo unspecified),42.9%,42%,31.6%,36.1%,21.6%,13.3%
Cc1c(Cl)cc(C(C)(C)C)c(O)c1Cc1c(C)c(Cl)cc(C(C)(C)C)c1O,19.4%,-8.3%,-46.6%,12.3%,0%,1.95%
COc1ccc(Nc2nc3c([nH]2)c(=O)n(C)c(=O)n3C)cc1,-15.6%,5.1%,-11.3%,6.9%,-1.3%,13.3%
Cc1c(C(=O)O)sc2ccc([N+](=O)[O-])cc12,-8.15%,2.5%,-9.35%,-46.5%,-13.3%,-0.6%
COc1cc(C2c3cc4c(cc3OC(Nc3ccccc3)C2C)OCO4)cc(OC)c1OC (stereo unspecified),-12.7%,5.6%,2.95%,-10.6%,-6.5%,20.8%
O=COCc1ccc(Cl)cc1Cl,16.9%,-2.75%,-5.65%,5%,-1.35%,-11.7%
Cc1cc(S(=O)(=O)Nc2n[nH]c(N)n2)c(SCC(=O)O)cc1Cl,-2.5%,-0.3%,-27.6%,8.55%,1.85%,18.9%
O=C(COc1ccccc1)OC1CCCCC1C1CCCCC1 (stereo unspecified),13.2%,13%,4.05%,21.5%,2.6%,14.2%
Nc1c(Cl)cc(Cl)cc1C(=O)O,-5.05%,-10.5%,0.35%,-28.7%,-11.2%,-16.1%
CCCC#CCN(C(C)C)C(C)C,-12.4%,1.65%,-6.35%,29.2%,-5.25%,-7.85%
CC(=O)Nc1cccc(Cl)c1,-2.25%,-24.5%,-0.2%,-4.8%,-1.45%,6.5%
